Experiment [1] relates to Plasmodium falciparum Sir2 (PF13_0152, Sir2A). Briefly: pfSir2 binders on small-molecule microarrays, primary screen, biochemical, small-molecule microarray, 635 nm fluorescence (AID 1098).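 Also: score merges spot fluorescence intensity with its signal-to-noise ratio.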 Conditions: small-molecule microarray binding, fluorescence 635 nm; higher = more signal.
The nature of experiment [2]: small-molecule microarray binders of probe aDKK1, primary screen, biochemical, biotinylated probe, 635/667 nm fluorescence (AID 1099).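 Also: score merges 667nm spot fluorescence with signal to noise across triplicate slides.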 Conditions: higher = more signal.
The nature of experiment [3]: small-molecule microarray binders of probe aCHRDL2, primary screen, biochemical, biotinylated probe, 635/667 nm fluorescence (AID 1100). Particulars: higher = more signal.
Experiment [4] is described as follows: splicing luciferase reporter signal modulators, primary screen, spliceosome inhibition project, cell-based, HEK293, splice +/- reporter (AID 1101).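 Also: HEK293 cells carrying a splicing-competent luciferase reporter gene; test concentration not given here.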 Conditions: luminescence, 24 h, higher = more signal, called active from +8 up or from −8 down. On the technique in general: Reporter assays use an easily measured gene product as a stand-in for the process of interest.

Experiment [5] addresses Fibroblast growth factor 10 (Homo sapiens) (UniProt O15520). Briefly: FGF10 binders on small-molecule microarrays, primary screen, biochemical, small-molecule microarray, 635 nm fluorescence (AID 1102). Particulars: FGF10 binding, fluorescence 635 nm, higher = more signal.
The test system of experiment [6] is glycogen synthase kinase-3 (GSK3A per assay name; protocol says GSK3B). Kind of experiment: GSK3 binders on small-molecule microarrays, primary screen, biochemical, small-molecule microarray, 635 nm fluorescence, GSK3A (AID 1103). Also: the record names both GSK3A and GSK3B. Particulars: small-molecule microarray binding, fluorescence 635 nm; higher = more signal.
Experiment [7] has as its target Epidermal growth factor receptor (Homo sapiens) (UniProt P00533). Briefly: EGFR binders on small-molecule microarrays, primary screen, biochemical, small-molecule microarray, 635 nm fluorescence (AID 1104).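 Also: score merges 667 nm emission intensity with spot signal to noise over triplicate slides.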 Conditions: EGFR binding, higher = more signal.
Experiment [8] has as its target Follistatin-related protein 3 (Homo sapiens) (UniProt O95633). Briefly: FSTL3 binders on small-molecule microarrays, primary screen, biochemical, small-molecule microarray, 635 nm fluorescence (AID 1105).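 Also: score merges emission near 667 nm and signal to noise per printed spot across three slides.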 Conditions: FSTL3 binding, higher = more signal.
Experiment [9] concerns the target Dickkopf-related protein 1 (Homo sapiens) (UniProt O94907). Briefly: DKK1 binders on small-molecule microarrays, primary screen, biochemical, small-molecule microarray, 635 nm fluorescence scan (AID 1106).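 Also: score merges emission near 667 nm with signal to noise over three replicate slides.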 Particulars: DKK1 binding, higher = more signal.
In experiment [10] the test system is Inhibin beta A chain (activin A). Briefly: INHBA (activin A) binders on microarrays, primary screen, biochemical, small-molecule microarray, 635 nm fluorescence scan (AID 1107).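 Also: mouse activin A protein probed at 4.33 µg/mL on printed slides; score merges bound-protein fluorescence near 667 nm with spot signal-to-noise.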 Conditions: small-molecule microarray binding, higher = more signal.
Experiment [11] deals with Human papillomavirus type 1a protein E7 (residues 44-93). Kind of experiment: HPV1a E7 fragment binders on microarrays, primary screen, biochemical, small-molecule microarray, residues 44-93, 635 nm fluorescence (AID 1108).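 Also: E7 fragment applied at 1 µg/mL in TBST for 1 h at 4 C; score combines spot fluorescence with its signal to noise ratio.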 Particulars: small-molecule microarray binding, fluorescence 635 nm; higher = more signal.
Experiment [12] can be described thus: modulators of HCV replicon luciferase signal, primary screen, HCV replication inhibitor project, Huh7 cells, luciferase reporter (AID 1109).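 Also: huh7 hepatoma cells harbouring a luciferase neomycin HCV replicon reporter; luciferase luminescence as measure of HCV replicon replication; test concentration not given here.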 Conditions: 48 h, higher = more signal. On the technique in general: Replicon systems follow genome replication, usually without infectious particles.
Experiment [13] has as its target Left-right determination factor 2 (Homo sapiens) (UniProt O00292). Briefly: LEFTY2 binders on small-molecule microarrays, primary screen, biochemical, small-molecule microarray, 635 nm fluorescence scan (AID 1110). Conditions: LEFTY2 binding, higher = more signal.
Experiment [14] deals with Calmodulin-1 (Homo sapiens) (UniProt P0DP23). Briefly: CALM1 binders on microarrays, EGTA buffer, profiling panel, biochemical, small-molecule microarray, Cy5-labelled CALM1 (AID 1111).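 Also: labelled calmodulin applied in Tris saline Tween buffer holding calcium plus EGTA and DTT.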 Conditions: Cy5-CALM1 binding fluorescence, higher = more signal.
Experiment [15] has the same target. Kind of experiment: calcium-bound CALM1 binders on microarrays, profiling panel, artefact control for SMM control-protein annotation, biochemical, small-molecule microarray, Cy5-labelled CALM1, plus calcium (AID 1112).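 Also: score merges spot fluorescence with signal to noise from triplicate slides.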 Conditions: Cy5-CALM1 binding fluorescence, higher = more signal.
The nature of experiment [16]: small-molecule microarray binders of probe aWnt5a, primary screen, biochemical, biotinylated probe, 635/667 nm fluorescence (AID 1113).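 Also: score merges 667 nm fluorescence intensity with signal-to-noise per printed feature.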 Conditions: higher = more signal.
The nature of experiment [17]: small-molecule microarray binders of probe aShh, primary screen, biochemical, biotinylated probe, 635/667 nm fluorescence (AID 1114).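 Also: probe is biotin-labelled aShh protein from a stem cell growth factor screen; measures binding of labelled protein to compounds printed on the slide; score merges feature fluorescence at 667 nm with signal-to-noise.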 Conditions: higher = more signal.
Experiment [18] in a line: small-molecule microarray binders of probe aNog, primary screen, biochemical, biotinylated probe, 635/667 nm fluorescence (AID 1115).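 Also: probe is biotinylated aNog protein used at 0.15 µg/mL for 1 h at 4 C; z-score combines 667 nm fluorescence of each spot with its signal to noise.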 Particulars: higher = more signal.
The target in experiment [19] is Torsin-1A-interacting protein 1 (Homo sapiens) (UniProt Q5JTV8). Kind of experiment: LAP1 binders from COS7 cell lysate, primary screen, small-molecule microarray, 635/667 nm fluorescence (AID 1116). Particulars: COS7-hLAP1 lysate binding, 635 nm fluorescence, higher = more signal.
Sequence of Torsin-1A-interacting protein 1 (Homo sapiens) (Q5JTV8 whole entry, looked up): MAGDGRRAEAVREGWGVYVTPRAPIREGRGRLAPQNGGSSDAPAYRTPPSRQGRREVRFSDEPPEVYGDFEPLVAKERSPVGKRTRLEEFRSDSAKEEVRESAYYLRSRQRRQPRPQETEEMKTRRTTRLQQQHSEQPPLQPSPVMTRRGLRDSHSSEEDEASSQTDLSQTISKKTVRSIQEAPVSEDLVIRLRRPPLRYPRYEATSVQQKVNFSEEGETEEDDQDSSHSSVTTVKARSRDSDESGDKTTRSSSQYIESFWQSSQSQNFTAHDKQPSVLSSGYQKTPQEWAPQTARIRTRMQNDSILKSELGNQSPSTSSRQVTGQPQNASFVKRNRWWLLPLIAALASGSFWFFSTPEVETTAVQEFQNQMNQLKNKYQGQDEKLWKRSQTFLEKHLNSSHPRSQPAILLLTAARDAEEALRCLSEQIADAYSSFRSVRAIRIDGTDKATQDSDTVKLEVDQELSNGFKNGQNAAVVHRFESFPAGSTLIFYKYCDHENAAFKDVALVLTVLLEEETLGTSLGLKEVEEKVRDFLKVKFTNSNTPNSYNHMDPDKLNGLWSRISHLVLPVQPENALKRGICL
The target in experiment [20] is Alpha-bungarotoxin (Bungarus multicinctus) (UniProt P60615). Kind of experiment: alpha-bungarotoxin binders on microarray, profiling panel, artefact control for SMM control protein annotation, biochemical, small-molecule microarray, Alexa647 label, 635/667 nm fluorescence (AID 1117). Particulars: alpha-BTX-A647 binding fluorescence, higher = more signal.
Sequence of Alpha-bungarotoxin (Bungarus multicinctus) (P60615 whole entry, looked up): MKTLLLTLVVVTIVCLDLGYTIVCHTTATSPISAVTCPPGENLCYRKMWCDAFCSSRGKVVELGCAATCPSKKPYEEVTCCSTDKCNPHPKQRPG

Activity calls are given as the source filed them.

Sequence of Fibroblast growth factor 10 (Homo sapiens) (O15520 whole entry, looked up): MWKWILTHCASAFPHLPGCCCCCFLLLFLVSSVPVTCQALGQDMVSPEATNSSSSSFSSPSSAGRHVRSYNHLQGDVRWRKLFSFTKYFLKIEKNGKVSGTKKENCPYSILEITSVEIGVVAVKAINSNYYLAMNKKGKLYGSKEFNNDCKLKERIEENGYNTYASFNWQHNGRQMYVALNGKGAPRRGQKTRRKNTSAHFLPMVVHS
Sequence of Follistatin-related protein 3 (Homo sapiens) (O95633 whole entry, looked up): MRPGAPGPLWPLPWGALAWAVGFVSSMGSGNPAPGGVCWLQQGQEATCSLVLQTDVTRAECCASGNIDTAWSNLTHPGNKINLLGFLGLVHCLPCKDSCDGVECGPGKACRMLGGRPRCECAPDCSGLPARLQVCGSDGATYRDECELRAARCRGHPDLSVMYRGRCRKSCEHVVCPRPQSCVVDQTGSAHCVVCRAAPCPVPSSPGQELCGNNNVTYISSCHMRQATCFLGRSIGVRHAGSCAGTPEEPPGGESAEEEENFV
Sequence of Dickkopf-related protein 1 (Homo sapiens) (O94907 whole entry, looked up): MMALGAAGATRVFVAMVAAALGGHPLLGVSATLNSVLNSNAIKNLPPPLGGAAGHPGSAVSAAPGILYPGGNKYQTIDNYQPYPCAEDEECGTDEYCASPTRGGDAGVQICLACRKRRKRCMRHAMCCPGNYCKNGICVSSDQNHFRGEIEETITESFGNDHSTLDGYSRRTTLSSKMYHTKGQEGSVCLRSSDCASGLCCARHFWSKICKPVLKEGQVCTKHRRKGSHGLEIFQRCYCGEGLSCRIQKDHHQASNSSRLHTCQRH
Sequence of Epidermal growth factor receptor (Homo sapiens) (P00533 whole entry, looked up): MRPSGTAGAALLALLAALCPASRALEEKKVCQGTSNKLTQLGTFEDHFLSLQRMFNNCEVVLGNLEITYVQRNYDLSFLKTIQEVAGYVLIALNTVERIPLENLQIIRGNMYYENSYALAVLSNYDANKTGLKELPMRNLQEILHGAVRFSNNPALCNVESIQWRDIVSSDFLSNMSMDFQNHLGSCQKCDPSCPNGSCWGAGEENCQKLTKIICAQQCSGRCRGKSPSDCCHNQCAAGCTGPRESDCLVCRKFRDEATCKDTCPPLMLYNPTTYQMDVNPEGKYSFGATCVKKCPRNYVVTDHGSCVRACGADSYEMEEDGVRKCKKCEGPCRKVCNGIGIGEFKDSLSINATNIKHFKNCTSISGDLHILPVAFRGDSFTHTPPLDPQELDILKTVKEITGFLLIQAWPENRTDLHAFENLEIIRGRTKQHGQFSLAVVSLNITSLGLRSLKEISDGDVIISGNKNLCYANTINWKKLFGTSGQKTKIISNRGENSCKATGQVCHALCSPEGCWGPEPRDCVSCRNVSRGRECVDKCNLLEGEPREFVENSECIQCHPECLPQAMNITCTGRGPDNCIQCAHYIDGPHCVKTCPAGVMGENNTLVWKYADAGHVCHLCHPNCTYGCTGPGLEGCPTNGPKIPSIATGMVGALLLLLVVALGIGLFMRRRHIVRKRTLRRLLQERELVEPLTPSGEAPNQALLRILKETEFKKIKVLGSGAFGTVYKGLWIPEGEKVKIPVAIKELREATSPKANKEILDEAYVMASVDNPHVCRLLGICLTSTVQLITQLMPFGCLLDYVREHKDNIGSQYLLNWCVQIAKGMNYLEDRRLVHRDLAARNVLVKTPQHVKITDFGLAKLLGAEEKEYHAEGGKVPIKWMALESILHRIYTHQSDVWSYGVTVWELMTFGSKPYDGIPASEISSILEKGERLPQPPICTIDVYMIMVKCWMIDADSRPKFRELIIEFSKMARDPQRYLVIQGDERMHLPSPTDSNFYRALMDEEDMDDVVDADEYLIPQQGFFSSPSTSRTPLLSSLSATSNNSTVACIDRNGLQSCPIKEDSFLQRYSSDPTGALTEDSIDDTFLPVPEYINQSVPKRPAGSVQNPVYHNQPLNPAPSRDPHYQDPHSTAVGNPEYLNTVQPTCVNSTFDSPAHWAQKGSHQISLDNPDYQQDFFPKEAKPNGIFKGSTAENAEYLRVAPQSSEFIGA
Sequence of Left-right determination factor 2 (Homo sapiens) (O00292 whole entry, looked up): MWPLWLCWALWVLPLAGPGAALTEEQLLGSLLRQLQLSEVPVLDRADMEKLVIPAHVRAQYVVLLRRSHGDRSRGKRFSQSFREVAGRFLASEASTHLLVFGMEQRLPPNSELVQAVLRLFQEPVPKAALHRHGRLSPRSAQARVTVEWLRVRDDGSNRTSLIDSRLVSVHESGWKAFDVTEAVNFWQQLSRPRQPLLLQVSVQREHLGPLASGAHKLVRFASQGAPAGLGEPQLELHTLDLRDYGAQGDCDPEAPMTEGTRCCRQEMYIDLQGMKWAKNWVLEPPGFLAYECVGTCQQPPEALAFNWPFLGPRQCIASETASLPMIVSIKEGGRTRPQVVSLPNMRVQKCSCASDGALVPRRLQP

On to `[N-]=[N+]=NCc1ccccc1[C@H]1OC(c2ccc(OCCCO)cc2)=N[C@@]1(Cc1ccccc1)C(=O)N1CCCCC1`, for which the composite z-score in experiment [1] is 1.14; in [2], 0.344; in [3], 0.574; in experiment [5], 1.34; in [6], 1.3; in [7] it was 0.0201. For the same compound, the composite z-score is 0.79 in experiment [8]; 0.428 in [9]; 0.522 in experiment [10]; 1.37 in [11]; 0.198 in experiment [13]; 1.23 in [14]. The composite z-score is 0.0298 in experiment [15]; 0.195 in experiment [16]; -0.0243 in [17]; -0.768 in [18]; 0.249 in experiment [19]; 1.43 in experiment [20]. Moreover, the figures for the z-score in [4] and in experiment [12] were -1.05 (inactive) and -2.55, respectively.
Consider `[N-]=[N+]=Nc1ccccc1C[C@]1(C(=O)NCC(O)CO)N=C(c2ccc(OCCCO)cc2)O[C@H]1c1ccccc1` (stereo not given in full), for which the composite z-score in experiment [1] is 0.848; in experiment [2] it was 0.603; in experiment [3], 0.965; in experiment [5], 0.786; in experiment [6], 0.544; in [7], -0.704. The composite z-score in experiment [8] is -0.107; in experiment [9] it was -0.735; in experiment [10] it was 0.537; in experiment [11], 1.45; in [13], -1.32; in experiment [14], 1.89. Moreover, the composite z-score in experiment [15] was 0.496; in experiment [16] it was -0.0924; in experiment [17] it was -0.0709; in experiment [18], -0.492; in [19], 0.954; in experiment [20], 0.903. Further, the z-score is -0.29 (inactive) in [4] and -0.962 in experiment [12].
On to `NC(=O)N1C(=O)C2C(C1=O)C1C=C(CCCO)C2C(C2CC2)N1Cc1cc2c(cc1Br)OCO2` (stereo not given), for which the composite z-score in experiment [1] is -0.267; in experiment [2] it was -0.165; in experiment [3], 0.32; in experiment [5], -0.395; in experiment [6], -0.645; in experiment [7], -0.376. In addition, the composite z-score in experiment [8] was -0.252; in experiment [9] it was -0.891; in [10], 0.943; in experiment [11] it was -0.443; in [13], -0.549; in [14], 0.0653. Besides, the composite z-score in [15] was 0.357; in [16], -0.12; in experiment [17], 0.0278; in [18], -0.0065; in experiment [19], -0.111; in experiment [20], 0.515. Also, the z-score in experiment [4] was 0.901 (inactive); in experiment [12], -0.264.
As for `O=C1C2C=CC(C(O)c3cc(C(F)(F)F)cc(C(F)(F)F)c3)N(Nc3ccccc3)C2C(=O)N1c1ccccc1` (stereo not given), the composite z-score in [1] is 1.24; in [2], 0.723; in [3], 0.433; in [5] it was -0.239; in experiment [6], 0.22; in [7], -0.303. For the same compound, the composite z-score in [8] was -0.154; in experiment [9], -0.667; in experiment [10] it was 1.01; in experiment [11], 1.44; in experiment [13], -0.457; in experiment [14] it was 0.925. Further, the composite z-score in [15] was 0.388; in experiment [16], -0.0425; in experiment [17] it was -0.358; in [18], 0.341; in [19], 1.07; in experiment [20] it was 0.63. Further, the z-score was -2.9 (inactive) in experiment [4] and -0.761 in [12].
Regarding `O=C1C2C=CC(C(O)C=Cc3ccc([N+](=O)[O-])cc3)N(n3cnnc3)C2C(=O)N1Cc1ccccc1` (stereo not given), the composite z-score in [1] was 1.53; in [2], 0.341; in experiment [3], 0.832; in experiment [5], 0.466; in [6] it was 0.587; in [7], -0.0912. The composite z-score is 0.906 in experiment [8]; 0.377 in experiment [9]; 1.17 in experiment [10]; 1.34 in [11]; -0.368 in [13]; 0.596 in experiment [14]. Besides, the composite z-score was -0.143 in [15]; 0.0633 in [16]; -0.0035 in experiment [17]; 0.977 in [18]; 0.832 in experiment [19]; 1.39 in experiment [20]. In addition, the z-score in [4] was 0.243 (inactive); in experiment [12] it was -0.93.
For the compound `CC1CC/C=C\[C@H]2OC34C=CCN(Cn5nnc6ccccc65)C(=O)[C@H]3N(CCCCCO)C(=O)[C@@H]4C2C(=O)O1` (stereo not given in full), the composite z-score was 0.285 in [1]; -0.415 in experiment [2]; 0.598 in [3]; -1.26 in experiment [5]; -1.32 in [6]; -0.494 in experiment [7]. The composite z-score in experiment [8] is -0.186; in experiment [9] it was -1.27; in experiment [10], -0.318; in experiment [11] it was -1.05; in experiment [13], -1.54; in experiment [14] it was -0.881. Also, the composite z-score was 0.0455 in experiment [15]; -0.197 in experiment [16]; -0.283 in experiment [17]; 0.558 in experiment [18]; -0.722 in [19]; -1.3 in experiment [20]. In addition, the z-score is 0.271 (inactive) in experiment [4] and 0.814 in experiment [12].
Turning to `C#CCN1[C@@H](Cc2ccc(O)cc2)C(=O)O[C@H](Cc2ccccc2)[C@@H]1/C=C/C1CC1`, the composite z-score in [1] was -0.0032; in experiment [2], -0.366; in experiment [3], -0.337; in experiment [5], 0.172; in [6], -0.102; in experiment [7], 0.002. Besides, the composite z-score was -0.149 in experiment [8]; 0.0874 in experiment [9]; 0.718 in [10]; -0.513 in [11]; 0.207 in experiment [13]; -0.458 in [14]. The composite z-score in experiment [15] is -0.587; in experiment [16], -0.18; in experiment [17], 0.163; in experiment [18], -0.113; in [19], -0.188; in [20], 0.0577. Moreover, the values for the z-score in experiment [4] and in [12] were 1.99 (inactive) and -3.22, respectively.

The values are drawn from PubChem BioAssay.
